Shown are actives, neighbours in structure and some others; about 19% of the full set was active somewhere.
DT40 TDP1 no CPT – qHTS for Inhibitors of human tyrosyl-DNA phosphodiesterase 1 (TDP1): qHTS in cells in absence of CPT; DT40 Tdp1-/- hTDP1 cells, no CPT, ATP luminescence, 48 h; Potency, µM (series often up to 46.2 µM), usual class: inhibitors; 420,000 tested, 15% active; note: nearly all actives have a fitted effect of over 55% in size
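Chicken DT40 Tdp1-/- cells complemented with human TDP1, screened without camptothecin (DMSO vehicle only), 400 cells/well. Compounds pin-transferred, cells incubated at 37 °C for at least 48 hr. Growth read as ATP-dependent luminescence (CellTiter-Glo, 30 min at RT).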
TDP1 cell CPT – qHTS for Inhibitors of human tyrosyl-DNA phosphodiesterase 1 (TDP1): qHTS in cells in presence of CPT; chicken DT40 Tdp1-/-;hTDP1 cells + 20 nM CPT, ATP luminescence, 48 h; Potency, µM (doses to about 46.2 µM), actives largely listed as inhibitors; 420,000 tested, 12% active; AID 686979, 2013; note: nearly all actives have a fitted effect of over 55% in size
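Chicken DT40 Tdp1-/- cells stably complemented with human TDP1 were seeded at 400 cells/well in medium containing 20 nM camptothecin, exposed to pin-transferred compounds, and grown at 37 °C for at least 48 hr. Viability was read as ATP luminescence.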
HT1080 IDH1KD tx – qHTS for induction of synthetic lethality in tumor cells producing 2HG: qHTS for the HT-1080-IDH1KD cell line | HT-1080 IDH1 knockdown viability, ATP luminescence, 48 h | Potency, µM (highest dose often 46.1 µM), actives largely listed as cytotoxic | 360,000 tested, 2% active | AID 686971, 2013
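Assay cells: HT-1080 with IDH1 knockdown, 750 per well, RPMI/5% FBS. Exposure: 48 h at 37 °C following 2 h pre-incubation. Read: CellTiter-Glo luminescence; fitted concentration-response, curve class assigned.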
ELG1 DNA repair – qHTS screen for small molecules that inhibit ELG1-dependent DNA repair in human embryonic kidney (HEK293T) cells expressing luciferase-tagged ELG1 | Potency, µM (doses to about 46.1 µM), usual class: inhibitors | AID 504467, 2011 | 330,000 tested, 2.3% active | HEK293T ELG1-luciferase reporter, luminescence, 16 h; DNA damage induced by 5-fluorouridine; note: nearly all actives have a fitted effect of over 55% in size
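5-Fluorouridine DNA damage + compound/DMSO, 2,000 cells/well, 16 h, 37 °C/5% CO2. ONE-Glo, 30 min RT, luminescence. Readout = decrease in reporter signal.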
HT1080NT lethal – qHTS for induction of synthetic lethality in tumor cells producing 2HG: qHTS for the HT-1080-NT fibrosarcoma cell line; HT-1080-NT fibrosarcoma viability, CellTiter-Glo ATP luminescence, 48 h; 360,000 tested, 1.6% active; Potency, µM (series often up to 46.1 µM), usual class: cytotoxic;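 note: NT is the 2HG producing partner of a matched IDH1 knockdown line; nearly all actives have a fitted effect of over 55% in size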
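Luminescent CellTiter-Glo readout after 48 hours of compound exposure at 37 degrees C defined viability of HT-1080-NT cells. Activity was normalized to DMSO wells and cell-free media wells; concentration-response curves were fitted and assigned curve classes.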
IL-1B inflam inh – qHTS for Inhibitors of Inflammasome Signaling: IL-1-beta AlphaLISA Primary Screen; THP-1 LPS/ATP IL-1B secretion, AlphaLISA, 16 h; active compounds read low; activity change, % at 57.5 µM; 360,000 tested, 4.7% active; AID 743279, 2014; in the data active = activity change below about -50%; inconclusive = mostly about -30% to -49%
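THP-1 cells pretreated 1 hr with compounds (up to 57.5 uM final), then stimulated with LPS (250 ng/mL final) plus ATP (1.25 mM final); secreted IL-1B measured by AlphaLISA after 16 hr, decreased signal indicating inhibition.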
A number is an active result; [ ] = remark or other dose. Unless noted, calls come from the whole dose curve; as a rule, active = well fitted curve in the direction sought with a large enough effect; inconclusive = small, poorly fitted or top-dose-only effect, or another doubt; inactive = no such curve, though single readings can be large; an effect the other way counts as inactive or inconclusive.

N#Cc1ccc(CSc2nnc(-c3ccccc3)n2Cc2ccco2)cc1 was read as DT40 TDP1 no CPT 29µM, TDP1 cell CPT inconclusive, HT1080 IDH1KD tx inconclusive, ELG1 DNA repair inactive, HT1080NT lethal inactive and IL-1B inflam inh inactive.
Fc1ccc(C[n+]2csc3ccccc32)cc1 was read as DT40 TDP1 no CPT 0.92µM, TDP1 cell CPT 1µM, HT1080 IDH1KD tx inactive, ELG1 DNA repair inactive, HT1080NT lethal inactive and IL-1B inflam inh -115.
For Fc1ccccc1CSc1nnc(-c2cnccn2)n1Cc1ccco1 the results were DT40 TDP1 no CPT inactive, TDP1 cell CPT inactive, HT1080 IDH1KD tx inactive, ELG1 DNA repair inconclusive, HT1080NT lethal inactive and IL-1B inflam inh inconclusive.
O=C(c1ccc(S(=O)(=O)N2CCCCC2)cc1)N1CCN=C1SCc1cccnc1 was read as DT40 TDP1 no CPT inconclusive, TDP1 cell CPT 16µM, HT1080 IDH1KD tx inactive, ELG1 DNA repair inconclusive, HT1080NT lethal inactive and IL-1B inflam inh inactive.
CCN(Cc1nc(-c2ccc(C)cc2)no1)C(=O)c1ccco1 was read as DT40 TDP1 no CPT inconclusive, TDP1 cell CPT inactive, HT1080 IDH1KD tx inactive, ELG1 DNA repair inactive, HT1080NT lethal inactive and IL-1B inflam inh inactive.
`Cc1ccc2c(c1)c(C)cc[n+]2Cc1ccccc1` gave DT40 TDP1 no CPT 2.91µM, TDP1 cell CPT 2.59µM, HT1080 IDH1KD tx inconclusive, ELG1 DNA repair inactive, HT1080NT lethal inactive and IL-1B inflam inh inactive.
`Cc1cccc(-c2nc(CCNC(=O)Cc3ccccc3)cs2)c1` gave DT40 TDP1 no CPT 20.6µM and TDP1 cell CPT inconclusive.
`O=C(CN(Cc1ccc(F)cc1)C(=O)c1csnn1)NC1CCCC1` gave DT40 TDP1 no CPT inactive, TDP1 cell CPT inactive, HT1080 IDH1KD tx inactive, ELG1 DNA repair inactive, HT1080NT lethal inactive and IL-1B inflam inh inactive.
`CCC(=O)N1c2ccccc2CC1C(=O)NCCc1ccc(C)cc1` (stereo not drawn) gave DT40 TDP1 no CPT inactive and TDP1 cell CPT inconclusive.
Screening O=C(Cc1c(Cl)cccc1Cl)N1CCN(S(=O)(=O)c2cccs2)CC1 returned DT40 TDP1 no CPT inconclusive, TDP1 cell CPT 21µM, HT1080 IDH1KD tx inactive, ELG1 DNA repair inactive, HT1080NT lethal inactive[9.24 µM] and IL-1B inflam inh inactive.
`Nc1[nH]n2c(=O)c3c(nc2c1N=Nc1ccc(Cl)cc1)CCCC3` gave DT40 TDP1 no CPT inconclusive, TDP1 cell CPT inconclusive, HT1080 IDH1KD tx inactive, ELG1 DNA repair inactive, HT1080NT lethal inactive and IL-1B inflam inh inactive.
For O=C(N/N=C/C(Cl)=C/c1ccccc1)c1ccncc1 the results were DT40 TDP1 no CPT 20.6µM, TDP1 cell CPT 9.2µM, HT1080 IDH1KD tx inactive, ELG1 DNA repair inactive, HT1080NT lethal inactive and IL-1B inflam inh -91.8.
`CCOC(=O)c1cnc2c(OC)cccc2c1N1CC(C)CC(C)C1` (stereo not drawn) gave DT40 TDP1 no CPT 7.3µM, TDP1 cell CPT 12µM, HT1080 IDH1KD tx inactive, ELG1 DNA repair inconclusive, HT1080NT lethal inactive and IL-1B inflam inh inactive.
`CC(=O)Oc1ccc(N(C(C)=O)S(=O)(=O)c2ccc3ccccc3c2)cc1` gave DT40 TDP1 no CPT 21µM, TDP1 cell CPT inconclusive, HT1080 IDH1KD tx inactive, ELG1 DNA repair 21µM, HT1080NT lethal inactive and IL-1B inflam inh inconclusive.
Cc1cc(C)cc(NC(=O)Cn2c(C)cc(C)c(C#N)c2=O)c1 was read as DT40 TDP1 no CPT inactive and TDP1 cell CPT inactive.
COc1ccc(NS(=O)(=O)c2c(F)cc(F)c(Cl)c2F)cc1S(=O)(=O)N1CCCCC1 was read as DT40 TDP1 no CPT inactive, TDP1 cell CPT inactive, HT1080 IDH1KD tx inactive, ELG1 DNA repair inactive, HT1080NT lethal inactive and IL-1B inflam inh -53.
Screening CN(CC(=O)Nc1ccc(N2CCOCC2)cc1)Cc1cc(=O)n2ccsc2n1 returned DT40 TDP1 no CPT inconclusive, TDP1 cell CPT 18µM, HT1080 IDH1KD tx inactive, ELG1 DNA repair inactive, HT1080NT lethal inactive and IL-1B inflam inh inactive.
COC(=O)C1=C(C)N(Cc2ccccc2)C(=NCCc2cccnc2)N[C@H]1c1ccccc1 was read as DT40 TDP1 no CPT 20.6µM, TDP1 cell CPT 11.6µM, HT1080 IDH1KD tx inactive, ELG1 DNA repair inactive, HT1080NT lethal inconclusive and IL-1B inflam inh -58.3.
Screening COc1cc2nc(C)sc2cc1SC returned DT40 TDP1 no CPT inconclusive, TDP1 cell CPT inconclusive, HT1080 IDH1KD tx inactive, ELG1 DNA repair inactive, HT1080NT lethal inactive and IL-1B inflam inh inactive.
`O=C(CCn1c(=O)sc2ccccc21)Nc1nc2ccccc2s1` gave DT40 TDP1 no CPT inconclusive, TDP1 cell CPT inconclusive, HT1080 IDH1KD tx inactive, ELG1 DNA repair inactive, HT1080NT lethal inactive and IL-1B inflam inh inconclusive.
`Cc1ccc(NC(=O)Cn2c(=O)n(CCCS(=O)(=O)C3CCCCC3)c(=O)c3ccccc32)cc1F` gave DT40 TDP1 no CPT inactive and TDP1 cell CPT inactive.
For COc1ccc(CC(=O)N2CCN(c3ccc(F)cc3)CC2)cc1 the results were DT40 TDP1 no CPT inconclusive, TDP1 cell CPT inactive, HT1080 IDH1KD tx inactive, ELG1 DNA repair inactive, HT1080NT lethal inactive and IL-1B inflam inh inactive.
For Cc1ccc(S(=O)(=O)N2CCC(C(=O)N3CCN(Cc4ccccc4)CC3)CC2)cc1 the results were DT40 TDP1 no CPT inconclusive, TDP1 cell CPT 21µM, HT1080 IDH1KD tx inactive, ELG1 DNA repair inactive, HT1080NT lethal inactive and IL-1B inflam inh inactive.
Screening COc1cc(Cl)c(C)cc1NC(=O)Cn1ncc2c(=O)oc3ccccc3c21 returned DT40 TDP1 no CPT inactive and TDP1 cell CPT inactive.
Cc1cc(=O)oc2cc(OCC(=O)N3CC(=O)Nc4ccccc43)c(Cl)cc12 was read as DT40 TDP1 no CPT inactive, TDP1 cell CPT inactive, HT1080 IDH1KD tx inactive, ELG1 DNA repair inactive, HT1080NT lethal inactive and IL-1B inflam inh inactive.
`Cc1cc(Cl)ccc1NC(=O)COC(=O)c1cc([N+](=O)[O-])ccc1N1CCOCC1` gave DT40 TDP1 no CPT inconclusive, TDP1 cell CPT inactive, HT1080 IDH1KD tx inactive, ELG1 DNA repair inconclusive, HT1080NT lethal inactive and IL-1B inflam inh inconclusive.
For CCSc1ccc2nnc(-c3cccc(F)c3)n2n1 the results were DT40 TDP1 no CPT inconclusive, TDP1 cell CPT inactive, HT1080 IDH1KD tx inconclusive, ELG1 DNA repair 21µM, HT1080NT lethal inactive and IL-1B inflam inh inactive.
